Experimental data taken from PubChem BioAssay.
Activity calls are given as the source filed them.

Target: Albumin (Bos taurus) (UniProt P02769)
Assay: compounds binding labelled BSA control protein – biochemical, small-molecule microarray, Alexa647 label, 635/667 nm fluorescence, artefact control for SMM control protein annotation, profiling panel (AID 1118);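 further: score merges 667 nm emission intensity and signal-to-noise per printed compound spot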
Settings: BSA-A647 binding, fluorescence 635 nm, higher = more signal

Sequence of Albumin (Bos taurus) (P02769 whole entry, looked up): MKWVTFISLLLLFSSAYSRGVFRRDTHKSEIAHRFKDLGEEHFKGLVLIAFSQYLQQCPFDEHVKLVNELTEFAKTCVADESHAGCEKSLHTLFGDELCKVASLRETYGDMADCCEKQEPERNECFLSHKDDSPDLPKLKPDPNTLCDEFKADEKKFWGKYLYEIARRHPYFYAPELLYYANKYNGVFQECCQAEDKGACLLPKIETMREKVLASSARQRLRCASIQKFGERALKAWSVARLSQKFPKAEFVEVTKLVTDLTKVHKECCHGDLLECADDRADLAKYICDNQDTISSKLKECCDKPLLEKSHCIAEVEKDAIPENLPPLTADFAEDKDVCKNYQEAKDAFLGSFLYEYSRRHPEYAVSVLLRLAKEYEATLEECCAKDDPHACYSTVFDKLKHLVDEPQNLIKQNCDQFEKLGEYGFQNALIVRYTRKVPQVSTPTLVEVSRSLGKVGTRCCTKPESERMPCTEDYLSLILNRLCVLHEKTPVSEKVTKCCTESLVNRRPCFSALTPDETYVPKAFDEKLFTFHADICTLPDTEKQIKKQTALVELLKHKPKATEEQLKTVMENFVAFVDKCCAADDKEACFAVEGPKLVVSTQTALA

Compound | composite z-score
CO[C@H]1O[C@H](CO)[C@@H](OC(=O)Nc2ccccc2)[C@H](OC(=O)Nc2ccccc2)[C@@H]1OC(=O)Nc1ccccc1 | 0.809
COc1ccc(CCNC(=O)[C@@]2(Sc3ccc(C)cc3)CC(=O)N(C3Cc4ccccc4C3)[C@@H]2c2ccc(CO)cc2I)cc1 | -0.101
CCCCCN1CC=CC23O[C@@H]4C=CCCOC(=O)C4[C@H]2C(=O)N(CCCCCO)[C@@H]3C1=O (stereo not given in full) | 0.337
COc1cc2c(cc1OC)CN(C(=O)[C@H]1[C@@H]3C(=O)O[C@@H](c4ccccc4)[C@@H](c4ccccc4)N3[C@@H](c3ccc(O)cc3)[C@]13C(=O)Nc1ccc(C#CCCO)cc13)CC2 | 0.184
CN1C=C(C(=O)OCCS(C)(=O)=O)C(C(=O)OCCS(C)(=O)=O)=CC(c2ccc(CO)cc2)=CC1C1CC1 (stereo not given) | -0.0317
C=C[C@H](CO[Si](CC)(CC)CC)N(Cc1ccc(OC(C)=O)c(OC)c1)S(=O)(=O)c1ccc(Br)cc1 | 0.848
C[N+](C)(C)CCCCCCNC(=O)[C@@H]1C[C@@H]2C(=O)N[C@@H](Cc3ccccc3)C(=O)N2[C@@H]1c1cccc(OCCO)c1 | 0.358
NC(=O)[C@@H]1[C@H]2C(=O)O[C@H](c3ccccc3)[C@H](c3ccccc3)N2[C@H](c2ccc(O)cc2)[C@@]12C(=O)Nc1ccccc12 | 0.257
C=C(CCCC)/C(=C/C[C@@H](OC(C)=O)c1ccc(OCCO)cc1)c1cnc2ccccc2c1 | 0.631

Test system: not listed separately
Assay: probe aXIP binding to arrayed compounds – biochemical, NeuroSMM set, 635/667 nm fluorescence, primary screen (AID 1119);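 further: probe is the protein aXip251-270 applied at 1 µg/mL to compound-printed slides; binding of probe to printed compounds measured as 667 nm fluorescence plus signal to noise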
Settings: small-molecule microarray, higher = more signal, called active from +8 up or from −8 down

Compound | composite Z-score
CC(C)=CCN[C@H](CO)c1ccccc1 | -0.139 (inactive)
CCCC#C[Si](O[C@H](CC)c1cn(Cc2cccc(Cl)c2)nn1)(C(C)C)C(C)C | -0.014 (inactive)
C=CCOC(=O)[C@H]1[C@@H]2C(=O)O[C@@H](c3ccccc3)[C@@H](c3ccccc3)N2[C@@H](c2ccc(OCCOC(=O)[C@H]3C[C@H]4C(=O)N[C@@H](CCCCNC(C)=O)C(=O)N4[C@H]3c3cccc(OCCO)c3)cc2)[C@]12C(=O)Nc1ccccc12 | 0.93 (inactive)
C=C(COC)/C(=C/C[C@@H](OC(=O)c1ccncc1)c1ccc(CO)o1)c1cc(C(=O)OC)ccc1OC | -0.0882 (inactive)
CC(C)C(=C=CC[C@@H](O)c1ccc(OCCO)cc1)C[C@@H](O)COCc1ccccc1 | -0.114 (inactive)
CCCCCCc1nc(-c2cc(C)c(OC)c(C)c2)cc2c1[Si](C(C)C)(C(C)C)OC2 | 0.244 (inactive)
COc1cc2c(cc1O)C(C1CC1)N(Cc1sc3ccccc3c1Cl)CC2 (stereo not given) | -0.909 (inactive)
COCCOC(=O)N1C(=O)[C@@]2(c3cc(C#CCC(C(=O)OC)C(=O)OC)ccc31)[C@H](C(=O)N1CCN(c3ncccn3)CC1)[C@H]1C(=O)O[C@H](c3ccccc3)[C@H](c3ccccc3)N1[C@@H]2c1ccccc1OCCO | -0.444 (inactive)
C[C@H]1NC(=O)[C@@]23C(=O)N[C@@H](Cc4ccccc4)C2[C@H](C)[C@@]2(C)O[C@H]2C3/C=C/C/C=C\CNC(=O)[C@@H]2CCCN2C1=O (stereo not given in full) | 0.542 (inactive)
CCOC(=O)C[C@H]1[C@H](OC(=O)c2ccc(C(=O)c3ccccc3)cc2)[C@@H](NC(=O)c2ccc3ccccc3n2)c2cc(OCCCO)ccc2N1C(=O)c1ccccc1 | -0.12 (inactive)
CCCC[C@@H]1C[C@H]1[C@@H](NC(=O)c1cccs1)c1ccc(-c2ccccc2)cc1 | -0.252 (inactive)
COC(=O)[C@@]1(Cc2ccc(OC)cc2)[C@H]2c3cc(C(=O)N4CCCC4)n(Cc4ccc(O)c(OC)c4)c3C[C@H]2CN1C(=O)c1ccccc1 | 1.64 (inactive)
[N-]=[N+]=NCc1ccccc1C[C@]1(C(N)=O)COC(c2ccc(OCCCO)cc2)=N1 | 0.155 (inactive)
C=C(COC)C(=O)CC[C@@H](OC(C)=O)c1ccc(CO)o1 | 0.365 (inactive)
O=C1c2ccccc2[C@](Cc2ccccc2I)(C(=O)NCCN2CCOCC2)[C@H](c2ccc(CO)cc2)N1Cc1ccccc1Cl | 0.322 (inactive)
COCCCNC(=O)[C@]1(CCC(=O)OC(C)(C)C)N=C(c2ccc(OCCCO)cc2)O[C@@H]1c1ccccc1CN=[N+]=[N-] | 0.0707 (inactive)
C=CCNC(=O)[C@@H]1[C@H]2C(=O)O[C@H](c3ccccc3)[C@H](c3ccccc3)N2[C@H](c2ccc(OCCO)cc2)[C@@]12C(=O)Nc1ccc(C#CCC(C(=O)OC)C(=O)OC)cc12 | 0.788 (inactive)
COc1cc2c(cc1OC)CN(C(=O)[C@@H]1[C@H]3C(=O)O[C@H](c4ccccc4)[C@H](c4ccccc4)N3[C@H](c3ccccc3OCCO)[C@@]13C(=O)Nc1ccc(C#CCCO)cc13)CC2 | 0.252 (inactive)

Compound | composite Z-score
C=CCC(OC(C)=O)[C@@H]1[C@@H](N(Cc2cc3ccccc3o2)C(=O)c2cccc3ccccc23)c2cc(OCCCO)ccc2N1C(=O)c1ccc(-c2ccccc2)cc1 (stereo not given in full) | -0.418 (inactive)
COC(=O)[C@@]1(Cc2ccc(F)cc2)[C@H]2c3cc(C(=O)N4CCCC4)n(CCCNc4ncc(C(F)(F)F)cc4Cl)c3C[C@H]2CN1C(=O)c1ccccc1 | -0.585 (inactive)
CC(C)N1C(=O)c2ccccc2[C@](C)(C(=O)NCCN2CCOCC2)[C@@H]1c1ccc(CO)cc1 | -0.523 (inactive)
CC(C)C(=C=CC[C@@H](O)c1ccc(OCCO)cc1)C[C@@H](O)c1ccccn1 | 1.24 (inactive)
CO[C@H]1O[C@H](CO)[C@@H](OC(=O)Nc2ccc(Oc3ccccc3)cc2)[C@H](OC(=O)Nc2ccc3c(c2)OCO3)[C@H]1OC(=O)Nc1ccc2c(c1)OCO2 | 0.705 (inactive)
C=CCOC(=O)[C@H]1[C@@H]2C(=O)O[C@@H](c3ccccc3)[C@@H](c3ccccc3)N2[C@@H](c2ccc(OCCOC(=O)[C@@H]3C[C@@H]4C(=O)N[C@@H](CC(C)C)C(=O)N4[C@@H]3c3ccc(O)cc3)cc2)[C@]12C(=O)Nc1ccccc12 | 0.183 (inactive)
O=C(c1ccccc1)N1C(=O)[C@]2(COC(c3ccc(OCCCO)cc3)=N2)Cc2ccccc21 | 3.03 (inactive)
CCCc1cc2c(n1Cc1cc(F)cc(F)c1)C(C)C1CN(C(=O)c3ccccc3)C(C)(C(=O)OC)C21 (stereo not given) | 0.723 (inactive)
O=C(c1ccccc1)N1C(=O)[C@@]2(Cc3ccccc31)N=C(c1ccc(OCCCO)cc1)O[C@H]2c1ccccc1 | 0.718 (inactive)
CO[C@H]1O[C@H](CO)[C@@H](OC(=O)Nc2ccccc2)[C@H](OC(=O)Nc2ccccc2)[C@@H]1OC(=O)Nc1ccccc1 | -0.0073 (inactive)
COc1ccc(CCNC(=O)[C@@]2(Sc3ccc(C)cc3)CC(=O)N(C3Cc4ccccc4C3)[C@@H]2c2ccc(CO)cc2I)cc1 | -0.235 (inactive)
CCCCCN1CC=CC23O[C@@H]4C=CCCOC(=O)C4[C@H]2C(=O)N(CCCCCO)[C@@H]3C1=O (stereo not given in full) | 0.0269 (inactive)
COc1cc2c(cc1OC)CN(C(=O)[C@H]1[C@@H]3C(=O)O[C@@H](c4ccccc4)[C@@H](c4ccccc4)N3[C@@H](c3ccc(O)cc3)[C@]13C(=O)Nc1ccc(C#CCCO)cc13)CC2 | 0.274 (inactive)
CN1C=C(C(=O)OCCS(C)(=O)=O)C(C(=O)OCCS(C)(=O)=O)=CC(c2ccc(CO)cc2)=CC1C1CC1 (stereo not given) | 0.0063 (inactive)
C=C[C@H](CO[Si](CC)(CC)CC)N(Cc1ccc(OC(C)=O)c(OC)c1)S(=O)(=O)c1ccc(Br)cc1 | 0.646 (inactive)
C[N+](C)(C)CCCCCCNC(=O)[C@@H]1C[C@@H]2C(=O)N[C@@H](Cc3ccccc3)C(=O)N2[C@@H]1c1cccc(OCCO)c1 | 0.6 (inactive)
NC(=O)[C@@H]1[C@H]2C(=O)O[C@H](c3ccccc3)[C@H](c3ccccc3)N2[C@H](c2ccc(O)cc2)[C@@]12C(=O)Nc1ccccc12 | -0.622 (inactive)
C=C(CCCC)/C(=C/C[C@@H](OC(C)=O)c1ccc(OCCO)cc1)c1cnc2ccccc2c1 | -0.302 (inactive)
